Screening data (PubChem BioAssay)
Shown are actives, neighbours in structure and some others; about 1.8% of the full set was active somewhere.
ERp5 inh = inhibitors of ERp5-driven insulin aggregation, primary screen, biochemical, turbidity, absorbance 650 nm, single point. Protein disulfide-isomerase A6 (Homo sapiens), Q15084. 90 min. inhibition, % at 9.99 µM. 350,000 tested, 0.05% active;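 active = mean replicate inhibition above about 25%, with every replicate also reaching it, limit read from the data, passing the limit was not always enough; inconclusive = only one of those two criteria met; inactive = neither criterion met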
PDI turbidity = inhibitors of human PDI, primary screen, biochemical, turbidity, single point, plate reader | inhibition, % at 10 µM | AID 588391, 2011 | PDI insulin aggregation turbidity, A650, 90 min | Protein disulfide-isomerase (Homo sapiens), P07237 | 350,000 tested, 0.052% active;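 active = mean inhibition across replicates of 30% or more, whatever share of single replicates reach that level; inconclusive = mean inhibition below 30% while every single replicate reaches 30%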
Target sequence (P07237 whole entry, looked up): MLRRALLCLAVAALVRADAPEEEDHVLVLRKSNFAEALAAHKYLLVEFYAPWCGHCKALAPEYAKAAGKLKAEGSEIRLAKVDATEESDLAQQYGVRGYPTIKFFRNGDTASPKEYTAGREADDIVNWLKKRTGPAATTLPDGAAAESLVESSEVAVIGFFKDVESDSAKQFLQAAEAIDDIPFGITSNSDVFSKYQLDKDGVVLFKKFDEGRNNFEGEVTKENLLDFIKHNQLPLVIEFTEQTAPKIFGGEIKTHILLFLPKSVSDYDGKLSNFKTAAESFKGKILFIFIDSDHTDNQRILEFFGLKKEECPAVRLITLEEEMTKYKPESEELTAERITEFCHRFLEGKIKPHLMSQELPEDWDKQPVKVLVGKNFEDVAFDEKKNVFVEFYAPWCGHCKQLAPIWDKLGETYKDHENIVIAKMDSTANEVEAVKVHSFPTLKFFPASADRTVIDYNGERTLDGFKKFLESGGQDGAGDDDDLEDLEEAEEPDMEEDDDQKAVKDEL
AF4-AF9 inh = inhibitors of AF4 peptide binding to AF9, primary screen, biochemical, AlphaScreen, biotin-AF4 peptide, FLAG-AF9, single point; inhibition, % at 10 µM; 350,000 tested, 0.47% active; AID 651704, 2012;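 active = every replicate reaching a set inhibition limit, whatever the replicate mean, cut at about 25% in these data; inconclusive = mean inhibition reaches that limit but some replicates miss it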;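 also: 0% = plate neutral control median and 100% = total signal loss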
ERAP1 HTS inh = human ERAP1 aminopeptidase inhibitors, primary screen, biochemical, single point, plate reader. Endoplasmic reticulum aminopeptidase 1 (Homo sapiens), Q9NZ08. recombinant ERAP1, Leu-AMC fluorescence, 60 min. inhibition, % at 10.7 µM. 340,000 tested, 0.15% active. AID 652197, 2013;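 active = mean replicate inhibition of at least 30%, or all replicates individually reaching that 30% level; inactive = mean below 30% and not every replicate reaching it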;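 also: 0% = neutral control wells and 100% = L-leucinethiol positive control wells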
DENV2 CPE = inhibitors of DENV2 cytopathic effect, primary screen, cell-based, plate reader, single concentration. DENV2-infected cells, cytopathic effect rescue. CPE inhibition, % at 9.99 µM. 350,000 tested, 1.7% active; in the data active = CPE inhibition above about 20%, passing the limit was not always enough; inconclusive = no clear call, values can overlap the other calls; tested in BHK-21 cells;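 also: 0% = median of neutral control wells and 100% = median of positive control wells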
Starred values were filed as active, the others as inactive; ? = inconclusive; / = not tested or not shown; ! = not active in a repeat.

SMILES | ERp5 inh | PDI turbidity | AF4-AF9 inh | ERAP1 HTS inh | DENV2 CPE
C[C@]12c3[nH]c4cc(-c5ccco5)ccc4c3CCN1C(=O)[C@@H](CC(=O)NCCc1ccccn1)C[C@@H]2C(=O)N1CCOCC1 | 1 | 20 | 3 | -3 | 50*
O=C(c1ccccc1Cc1ccccc1)N1CCN(S(=O)(=O)c2ccccc2)CC1 | 2 | -1 | 0 | -6 | 68*
CN1C(=O)c2cc(NC(=O)Nc3ccccc3F)ccc2OC[C@H]2O[C@@H](CC(=O)NCc3ccc(-c4ccccc4)cc3)CC[C@H]21 | 12 | / | -2 | -4 | 48*
O=C(c1cccc(F)c1)N1CC[C@@H]2[C@H]1c1cc(C#Cc3cccc(F)c3)ccc1N[C@@H]2CO | -3 | / | 3 | 2 | -4
CNC[C@H]1[C@@H](c2ccc(C#CCC3CCCC3)cc2)[C@@H](CO)N1C(=O)C1CCC1 | 1 | / | 4 | 0 | 5
CCc1ccc(NS(=O)(=O)c2ccc3c(c2)oc(=O)n3C)cc1 | 0 | -4 | 35* | -4 | -3
COc1ccc(-c2ccc3c(c2)[C@@H]2[C@@H](CCN2C(=O)Nc2ccc(F)cc2)[C@H](CO)N3C)cc1 | -3 | / | 30* | -4 | -10
COc1ccc(CNC(=O)C[C@H]2C(=O)N(Cc3ccc(OC)cc3)C[C@@H]2Cc2ccccc2)cc1 | 7 | 0 | 0 | -2 | -1
C[C@@H]1CN([C@H](C)CO)C(=O)Cc2cc(NC(=O)Nc3ccc(F)cc3)ccc2O[C@H]1CN(C)C(=O)Nc1ccc2c(c1)OCO2 | 0 | / | 1 | 0 | 2
N=c1c(C(=O)NC2CCCCC2)cc2c(=O)n3ccccc3nc2n1CC1CCCO1 (configuration not stated) | -3 | -7 | 1 | 103* | -3
C[C@@H]1CCCCO[C@@H](CN(C)CC2CCCCC2)[C@H](C)CN([C@H](C)CO)C(=O)c2cc(NS(=O)(=O)c3cn(C)cn3)ccc2O1 | 3 | / | -3 | -3 | 2
COC(=O)c1ccc(N2C(c3cc(OC)cc(OC)c3)=Cc3ccc(OC)cc3C2CC(=O)c2ccco2)cc1 (configuration not stated) | 7 | / | 2 | -1 | 31*
CCC(=O)N1CC2(C1)[C@@H](c1ccccc1)[C@@H](CO)N2CC1CCOCC1 | 1 | / | -3 | -1 | -5
Cc1cn([C@H]2C=C[C@@H](CO)O2)c(=O)[nH]c1=O | 4 | -2 | -1 | -1 | 29*!
COc1ccc(S(=O)(=O)N(C)C[C@@H]2OCCCC[C@@H](C)Oc3ccc(NS(=O)(=O)c4ccccc4)cc3C(=O)N([C@H](C)CO)C[C@H]2C)cc1 | -4 | / | 1 | 0 | 13
COc1ccc(S(=O)(=O)N(C)C[C@H]2OCCCC[C@@H](C)Oc3ccc(NS(=O)(=O)c4ccc(Cl)cc4)cc3C(=O)N([C@H](C)CO)C[C@H]2C)cc1 | 4 | / | 0 | 2 | -7
Cc1ccc(Nc2nc(NCCO)nc(N3CCCC3)n2)cc1 | 6 | -3 | -3 | 0 | 60*
CN1CCN(/N=C/c2c3ccccc3c(Cl)c3ccccc23)CC1 | ? | 3 | 25* | -2 | 6
Cc1ccc(S(=O)(=O)Nc2ccc3c(c2)C(=O)N([C@@H](C)CO)C[C@H](C)[C@H](CN(C)Cc2ccc(C(=O)O)cc2)OCCCC[C@@H](C)O3)cc1 | 0 | / | -4 | -1 | -1
C[C@H]1CCCCO[C@@H](CN(C)C(=O)Nc2ccc3c(c2)OCO3)[C@@H](C)CN([C@@H](C)CO)C(=O)c2cc(NC(=O)NC3CCCCC3)ccc2O1 | / | / | / | / | 48*
C/C=C/c1ccc2c(c1)O[C@@H](CN(C)C(=O)c1cccc(F)c1)[C@@H](C)CN([C@H](C)CO)S2(=O)=O | 12 | / | 4 | 2 | -4
O=C(C[C@@H]1CC[C@@H](NC(=O)C2CC2)[C@@H](CO)O1)NCC1CC1 | -7 | / | -1 | -1 | 0
CC(C)NC(=O)Nc1ccc2c(c1)CC(=O)N([C@H](C)CO)C[C@H](C)[C@@H](CN(C)S(C)(=O)=O)O2 | 0 | / | 3 | -2 | -5
CC[C@]12C(=O)N(C)C[C@H]([C@@H]3C(=O)N(C)C(=O)[C@@H]31)N2C(=O)c1ccc(C)cc1 | -1 | 5 | 51* | -3 | -3
C[C@H](CO)N1C[C@H](C)[C@H](CN(C)S(=O)(=O)c2ccccc2)Oc2ncccc2C1=O | -2 | / | -6 | 2 | 0
SMILES | ERp5 inh | PDI turbidity | AF4-AF9 inh | ERAP1 HTS inh | DENV2 CPE
C[C@H]1CN([C@@H](C)CO)C(=O)c2cc(C3=CCCC3)cnc2O[C@@H]1CN(C)C(=O)Nc1ccc(F)cc1 | -4 | / | -2 | 1 | 6
Cc1cc(OC(=O)c2ccccc2[N+](=O)[O-])c([N+](=O)[O-])c(=O)[nH]1 | -4 | -6 | -13 | -4 | 3
CCN(C(=O)CSc1nncn1-c1ccccc1)C1CCS(=O)(=O)C1 (configuration not stated) | 6 | -5 | -20 | 4 | 85*
Cc1ccc(-n2nc3c(c2NC(=O)c2ccco2)CS(=O)C3)c(C)c1 (configuration not stated) | 2 | -4 | -2 | 24 | 55*
O=C(NCCc1ccncc1)[C@@H]1[C@@H](CO)[C@@H]2Cn3c(ccc(-c4ccc(F)cc4)c3=O)[C@H]1N2 | -3 | / | -3 | 0 | -2
CO[C@H]1CC[C@H]2CCOc3ccc(C#N)cc3C(=O)N(C)C[C@@H](OC)[C@@H](C)C(=O)N(C)C[C@H]1O2 | 14 | / | 1 | -4 | -4
Cc1ccc(SC(C)C(=O)NCc2ccncc2)cc1 (configuration not stated) | 3 | 0 | -1 | 82* | 3
C[C@@H]1CN([C@@H](C)CO)C(=O)c2cc(NS(=O)(=O)c3cccs3)ccc2O[C@@H](C)CCCCO[C@@H]1CN(C)C(=O)CCCN(C)C | 2 | / | -1 | -1 | 46*
C[C@@H]1O[C@@H](OC[C@H]2O[C@@H](Oc3cc(O)c4c(=O)cc(-c5ccc(O)c(O)c5)oc4c3)[C@H](O)[C@@H](O)[C@@H]2O)[C@H](O)[C@H](O)[C@H]1O | / | 4 | / | / | /
CC=Cc1ccc2n(c1=O)C[C@H]1[C@H](CO)[C@@H](C(=O)Nc3ccc(-c4ccccc4)cc3)N(C(=O)CC)[C@@H]21 (mixture of isomers) | -1 | / | 10 | 6 | 1
CCS(=O)(=O)NCC[C@H]1CC[C@H](NC(=O)C2CCC2)[C@H](CO)O1 | 11 | / | -6 | 3 | 17
CC(=O)Nc1ccc2c(c1)C(=O)N(C)[C@H]1CC[C@H](CC(=O)NCC3CC3)O[C@@H]1CO2 | 91* | / | -2 | 0 | -3
CN(CC(=O)Nc1ccc(F)cc1)C(=O)COC(=O)c1nc(Cl)ccc1Cl | 3 | -2 | -1 | -6 | 73*
CCCNC(=O)N1CC2(CCN(C(=O)C3CCCC3)CC2)c2c([nH]c3cc(OC)ccc23)[C@@H]1CO | 5 | / | -3 | -3 | 11
